Measured values published in PubChem BioAssay AID1851 (National Center for Advancing Translational Sciences (NCATS), 2009).
The campaign covered roughly 16,000 compounds. About 2,600 (16%) were called active. About 20% were inconclusive and are not listed. The call rests on the fitted dose curve; in most records, active means well fitted curve in the direction sought with a large enough effect; inconclusive means small, poorly fitted or top-dose-only effect, or effect the other way; inactive means no such curve, though single readings can be large or run the other way. The list is a sample of the results.

Target: Cytochrome P450 2D6 (Homo sapiens) (UniProt P10635)
Sequence (P10635 whole entry, looked up): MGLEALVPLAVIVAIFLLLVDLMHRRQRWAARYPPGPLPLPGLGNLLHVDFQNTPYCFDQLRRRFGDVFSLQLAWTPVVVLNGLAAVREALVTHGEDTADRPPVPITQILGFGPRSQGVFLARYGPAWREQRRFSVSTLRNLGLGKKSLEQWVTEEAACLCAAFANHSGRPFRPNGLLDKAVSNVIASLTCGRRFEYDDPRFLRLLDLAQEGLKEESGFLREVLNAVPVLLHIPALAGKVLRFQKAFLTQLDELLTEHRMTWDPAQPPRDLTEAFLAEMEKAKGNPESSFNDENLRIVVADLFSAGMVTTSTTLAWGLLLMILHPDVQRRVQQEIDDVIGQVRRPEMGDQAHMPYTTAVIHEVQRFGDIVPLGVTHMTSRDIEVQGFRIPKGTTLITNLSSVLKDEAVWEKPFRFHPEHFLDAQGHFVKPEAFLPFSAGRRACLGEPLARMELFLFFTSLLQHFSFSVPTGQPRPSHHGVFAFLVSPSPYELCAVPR
Assay: Cytochrome panel assay with activity outcomes
Conditions: recombinant CYP, pro-luciferin dealkylation, luminescence, p450-cyp2d6; series mostly up to 57.1 µM; activity, negative = inhibition: at the top concentration
On the % scale 0 is the no-effect control and ±100 the full control effect.

AC50, inactive:
CO/N=C/c1ccc(N2CCN(C(=O)c3ccc(Cl)cc3Cl)CC2)c([N+](=O)[O-])c1

AC50, active:
CCOc1ccc(N(C(=O)/C=C/C(=O)Nc2cc(C)on2)C(C(=O)NC2CCCC2)c2ccccc2C)cc1 (stereo not drawn) 14.1 µM, CN1CCN(CCC=C2c3ccccc3Sc3ccc(S(=O)(=O)N(C)C)cc32)CC1 31.6 µM, COc1ccc(CNc2ncncc2-c2ccccc2OC)c(OC)c1 12.6 µM, CCCOc1ccc(Cn2c(C)nc([N+](=O)[O-])c2SCC(O)COC)cc1[N+](=O)[O-] (stereo not drawn) 12.6 µM, COc1cc2c(cc1NC(=O)Nc1ccccc1)oc1ccccc12 10 µM, OCCN1CCN(CCOc2cccc(Cl)c2)CC1 5.01 µM, CNc1ccnc(-c2ccccc2OC)n1 5.01 µM, COc1cccc(-c2nc(NCc3cccs3)c3ccccc3n2)c1 12.6 µM, CC(C)C(O)(C#CCN1CCCC1)c1ccccc1 (stereo not drawn) 14.1 µM, Oc1ccc(-c2[nH]ncc2-c2ccc(Cl)cc2)c(O)c1 8.91 µM, COc1ccccc1CNc1cc(-c2ccccc2Cl)ncn1 12.6 µM, CCCCCCCC/C=C\CCCCCCCC(=O)N[C@@H](CO)Cc1ccc(O)cc1 0.126 µM, Cc1cnc(CNc2ncnc3ccc(-c4ccc5c(c4)OCO5)cc23)cn1 12.6 µM, Cc1[nH]c2ccccc2c1CCNC(=O)c1ccc2c(c1[N+](=O)[O-])C(=O)c1ccccc1C2=O 1.12 µM, c1cncc(-c2nc(N3CCNCC3)c3ccccc3n2)c1 7.94 µM, CS(=O)(=O)N1CCC2(CC1)CN(c1ccccc1)C2 1.26 µM, COc1cc(N)c(Cl)cc1C(=O)CCC1CCN(CCNS(C)(=O)=O)CC1 12.6 µM, O=C(c1cnccn1)N1CCC2(CCCN(Cc3nccs3)C2)CC1 7.94 µM, CN(C)Cc1ccccc1-c1cncnc1NCc1cccs1 12.6 µM, CCCS(=O)(=O)N1CCCC(C(=O)NCCCN2CCN(c3cccc(Cl)c3)CC2)C1 (stereo not drawn) 5.62 µM

activity, negative = inhibition, inactive:
CCCC(=O)Nc1nc(-c2ccc3c(c2)CCN3S(C)(=O)=O)cs1 -1.01%, CSc1cc(C)nc(NC(C)=O)n1 -5.56%, Cc1cccc(NC2=NC(=S)N(c3ccc(C(=O)O)cc3)C23CCCCC3)c1 33.6%, COc1ccccc1NC(=O)Cn1nnc(-c2ccccc2NC(=O)c2cc3ccccc3oc2=O)n1 -3.14%, O=C(c1cccc(C(F)(F)F)c1)N1CCC(O)(CS(=O)(=O)Cc2ccccc2)CC1 -13.5%, CCC[C@H](Sc1nc(N)nc2nc[nH]c12)C(=O)O 1.31% [at 11.4 µM], NCS(=O)(=O)O 6.1% [at 11.4 µM], CC[C@](N)(CCC(=O)O)C(=O)O -1.06%, Cc1nc(S(=O)(=O)N2CCOCC2)c(C#N)c(C)c1Cl 11.6%, O=C(N/N=C/c1ccncc1)c1cc2c(ccc3ccccc32)o1 -14.2%, CCNC(=O)CC1C(=O)N(c2ccc(F)cc2)C(=O)N1CCc1ccc(OC)cc1 (stereo not drawn) -1.57%, c1ccc(-c2nccc(-c3ccc(-n4cnc5ccccc54)cc3)n2)nc1 -20.9%, CSc1c(-c2ccccc2)nc2ccc(Cl)cc2c1C(=O)O 0.481%, OCCCSCCO -3.94% [at 11.4 µM], CCOC(=O)C1CCCN(S(=O)(=O)c2ccccc2)C1 (stereo not drawn) -11.5%, CCOc1cc(/C=C2\N=C(C)OC2=O)cc(Br)c1OCC(=O)OC 12.4%, NCCSC[C@H](N)C(=O)O -2.62% [at 11.4 µM], CCN1C(=O)C(CC(=O)Nc2ccc(OC)cc2)N(Cc2cccnc2)C1=S (stereo not drawn) -21.7%, C[C@@H](c1ccccc1)N1C(=O)[C@H]2[C@H]3[C@H](O)[C@H](O)C/C(=N/OC[C@@H](O)COCc4ccco4)[C@H]3CC[C@@H]2C1=O -0.906% [at 11.4 µM], Cc1ccc(C(=O)NC2CCCCCC2)cc1N1CCCC1=O -11.6%, O=C(NCc1ccccc1Cl)c1cnccn1 -16.1%, Cc1cc(NCc2ccccn2)ccc1Br -27.7%, COC(=O)c1ccccc1NC(=O)C(CCS(C)(=O)=O)NC(C)=O (stereo not drawn) 4.08%, CC(C)(CO)Cc1cc(C(C)(C)C)c(O)c(C(C)(C)C)c1 -3.84%, O=C(c1ccc(S(=O)(=O)N2CCCCCC2)cc1)N1CCC(CN2C(=O)c3cccc4cccc(c34)C2=O)CC1 -9.01%, O=C(O)Cc1sc(-c2ccc(Cl)cc2)nc1-c1ccccc1 16%, COc1ccc(Oc2ncc3nc(-c4cccc(C#N)c4)c(=O)n(Cc4cccc(OC)c4)c3n2)cc1 -1.33%, COc1ccc(CCNC(=O)CCN2C(=O)C(C)Oc3ccc(C)cc32)cc1OC (stereo not drawn) -5.38%, COc1ccc(/C=C(\C#N)C(N)=O)c(OC)c1 -4.62% [at 11.4 µM], CCNC(=O)c1ccc(-n2nc(C)cc2-c2ccccc2)cc1 6.71%, CC1=NN(c2ccccc2)C(=O)C1C(=O)c1ccc(Cl)cc1 (stereo not drawn) 0.392%, COc1ccc(NC(=O)N2CCCC3(CCN(C(=O)c4csnn4)CC3)C2)cc1 -0.507%, Cc1nn(C(=O)c2ccco2)c(C)c1Sc1ccccc1 -15.5%, C[C@@H](NCc1cc(Br)cc2[nH]c(=O)c(=O)[nH]c12)P(=O)(O)O -8.92%, CSc1nc(Oc2ccc(=O)[nH]n2)nc(N(C)C)n1 -21.1%, Cc1nc2cnc(N(C)C)nc2n(CCc2ccccc2)c1=O -7.01%, Cc1c(Cl)cccc1NC(=O)CC1NCCNC1=O (stereo not drawn) -1.15%, CCOC(=O)c1sc(N(Cc2ccccc2)C(=O)CN2C(=O)CN(C)C2=O)nc1C -26%, CSc1nnnc2ccccc12 0.441% [at 11.4 µM], C=C(C)[C@@H]1CC=C(C(=O)O)CC1 -8.58%, CN(c1ccc(C(=O)NC2CC3CCC2C3)cc1)S(C)(=O)=O (stereo not drawn) 27.3%, Nc1c(N=Nc2cccc(Cl)c2)c(=O)[nH]n1-c1ccccc1 10.4%, Nc1ccc(S(=O)(=O)NCc2nccs2)cc1 -11% [at 11.4 µM], Cc1ccc2c(c1)-c1c(cnn1CC(=O)O)CO2 12.2%, CS(=O)(=O)N1CCC2(CCN(Cc3nccs3)CC2)CC1 7.26%, Cc1ccc(C(C(=O)NCc2ccco2)N(C(=O)CNC(=O)c2cccs2)c2ccc(C)cc2)cc1 (stereo not drawn) 6.82%, Cc1ccc(NC(=O)c2cccc(N(C)C)c2)cc1NC(=O)c1ccc(O)cc1 -8.94%, Clc1ccccc1-c1ccc2ncnc(N3CCNCC3)c2c1 -6.85%, COc1nnc(OC)c2ccccc12 13.1%, COc1ccc(-c2nc3cnc(Nc4ccccc4)nc3n(CCC#N)c2=O)cc1 6.64%, COc1cc(/C=C/C(=O)Nc2ccccc2C(F)(F)F)cc(OC)c1OC 4.2%, COCCNC(=O)CCCCCn1c(=S)[nH]c2ccccc2c1=O -1.04%, COc1cccc(Cn2c(=O)c(-c3cn(C)c4ccccc34)nc3cnc(OC)nc32)c1 -6.37%, CCOC(=O)/C(C(N)=NCCCO)=C(/O)c1ccccc1 2.86%, CCOC(=O)C1=C(C)C(c2ccccc2OC)NC(=S)N1 (stereo not drawn) -9.65%, CC(C)C[C@H](NC(=O)N1CCCCCC1)C(=O)N[C@H](Cc1cn(C)c2ccccc12)C(=O)N[C@H](Cc1ccccn1)C(=O)O -13.8%, Clc1ccccc1-c1nc(NC2CCNCC2)c2ccccc2n1 2.72%, Cc1ccc(C(=O)NNC(=O)CSc2nnc3c(n2)[nH]c2ccc(F)cc23)cc1 -8.95%, CCOC(=O)c1cc(NC(=O)c2ccc(C)cc2)c(=O)oc1-c1ccccc1 4.01%, CCOC(=O)c1c(NC(=O)CCC(=O)N2CCOCC2)sc2c1CC(C)(C)OC2 -6.11%, CC(=O)n1nc(-c2ccco2)nc1N -8.48%, CN1CCN(NC(=O)CN2C(=O)/C(=C/c3c(Cl)cccc3Cl)SC2=S)CC1 -9.02%, O=C1c2ccccc2C(=O)N1CC1c2ccccc2CCN1S(=O)(=O)c1ccccc1 (stereo not drawn) -14.8%, CCCCOc1ccc(C(=O)NCc2ccco2)cc1 -28.9%, CN(C)c1cc(-c2cccc(NS(C)(=O)=O)c2)ncn1 -1.1%, Cc1ccc2cc(CCNC(=O)c3ccc(Br)o3)c(=O)[nH]c2c1 -5.59%, CCOc1cc2[nH]c(=O)n(CCCC(=O)NCc3ccc(OC)cc3)c(=O)c2cc1OCC -1.12%, O=C(CSc1ccccc1)Nc1ccc(NC(=O)c2ccco2)cc1 -28.8%, C=CCn1c(SCc2ccccc2)nc2scc(-c3ccc(C)o3)c2c1=O -9.49%, C[N+]1(C)CCO[C@](O)(c2ccccc2)C1 0.284% [at 11.4 µM], O=C(COc1ccc(Cl)cc1)NCCC1=CCCCC1 -19.8%, CC(=O)OC[C@@H]1O[C@H](CCO/N=C(\C)CCN2CCCc3nc(C)c(C)cc32)C=C[C@@H]1OC(C)=O -15.6% [at 11.4 µM], Cc1ccc(/C=N/NC(=O)CSc2nc3nc(C)cc(C)n3n2)cc1 15.2%, CNc1ncnc2ccc(-c3ccccc3C#N)cc12 -7.51%, CN(C)CCn1c(CO)nc2c1c(=O)n(C)c(=O)n2C -1.53% [at 11.4 µM], Cc1cc(C=C(C#N)C#N)c(C)n1-c1ccccc1 -1.52%, O=C1CC(=O)C(n2cncn2)C(c2cccc(Cl)c2)C1 (stereo not drawn) -36.4%
